{"source": "PubChem BioAssay (NCATS)", "key": {"[1]": {"experiment": "AP1 Signaling Pathway (AID 357; active = well fitted curve in either direction with a large enough effect, not every such curve was filed as active)", "details": "ME-180 AP-1-bla reporter, EGF-induced, beta-lactamase ratio, 5 h; at 7.69 µM (top of the series) unless noted", "procedure,_shortened": "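ME-180 cells with beta-lactamase reporter under AP-1 response element, stimulated with EC50 EGF; compounds tested in titration series, 5 h at 37 °C. CCF4 substrate added 2.5 h at room temperature; 460/530 nm emission ratio gave %activity and AC50.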"}, "[2]": {"experiment": "NFAT Signaling Pathway (AID 444; active = well fitted curve in either direction with a large enough effect, not every such curve was filed as active;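 note: carbachol stimulus at about its EC50 of 1 µM final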)", "details": "Jurkat NFAT-bla M1, carbachol, beta-lactamase ratio, 5 h; at 7.69 µM (top of the series) unless noted", "procedure,_shortened": "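Jurkat cells carrying an NFAT-driven β-lactamase reporter and co-transfected muscarinic M1 receptor were treated with compound plus carbachol (1 uM final, an EC50 level) for 5 h at 37 °C. CCF4 loading followed for 1 h at RT; 460/530 nm ratio gave %activity.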"}, "[3]": {"experiment": "Stat Signaling Pathway (AID 446; active = well fitted curve in either direction with a large enough effect, not every such curve was filed as active;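 note: ME-180 cervical cancer cells given 40 pM IL-6 alongside compound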)", "details": "ME-180 SIE beta-lactamase reporter, IL-6 stimulated, 5 h; at 7.69 µM (top of the series) unless noted", "procedure,_shortened": "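Emission at 460 and 530 nm (excitation 405 nm) reports SIE-controlled beta-lactamase in ME-180 cells. Cells received compound with 40 pM IL-6 for 5 hrs at 37 C; data scaled between 300 pM IL-6 and 125 nM JAK-inhibitor controls.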"}, "[4]": {"target": "Glucocorticoid receptor (Homo sapiens) (UniProt P04150)", "sequence (P04150 whole entry, looked up)": "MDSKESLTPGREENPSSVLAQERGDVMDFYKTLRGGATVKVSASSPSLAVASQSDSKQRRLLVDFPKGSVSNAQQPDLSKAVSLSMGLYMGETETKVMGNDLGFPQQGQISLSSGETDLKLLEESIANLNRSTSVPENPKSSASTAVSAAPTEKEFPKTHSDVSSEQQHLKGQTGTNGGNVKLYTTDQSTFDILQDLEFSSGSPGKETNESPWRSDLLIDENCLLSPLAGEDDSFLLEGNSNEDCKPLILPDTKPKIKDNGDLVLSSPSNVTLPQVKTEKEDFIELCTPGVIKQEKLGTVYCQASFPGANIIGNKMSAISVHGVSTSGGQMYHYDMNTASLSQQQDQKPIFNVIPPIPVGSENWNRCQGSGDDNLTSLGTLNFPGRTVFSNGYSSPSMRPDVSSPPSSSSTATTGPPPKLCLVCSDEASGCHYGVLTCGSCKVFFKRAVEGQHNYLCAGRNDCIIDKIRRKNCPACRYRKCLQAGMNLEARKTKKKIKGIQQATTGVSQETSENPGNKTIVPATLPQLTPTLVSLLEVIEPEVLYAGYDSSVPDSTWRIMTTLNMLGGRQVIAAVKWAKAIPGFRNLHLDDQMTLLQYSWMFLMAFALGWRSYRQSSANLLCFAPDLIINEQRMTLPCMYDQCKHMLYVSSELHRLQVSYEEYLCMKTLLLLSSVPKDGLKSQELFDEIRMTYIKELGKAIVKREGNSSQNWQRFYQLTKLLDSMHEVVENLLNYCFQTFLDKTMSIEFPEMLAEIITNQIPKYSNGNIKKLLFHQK", "experiment": "GR-GFP Redistribution (AID 450;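 active = compounds whose dose series gives a full or clear partial fitted curve of increased nuclear translocation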; note: potency is the fitted concentration of half-maximal effect)", "details": "U2OS GR-GFP nuclear translocation, laser cytometry, 2 h"}, "[5]": {"target": "Calcium and integrin-binding protein 1 (Homo sapiens) (UniProt Q99828)", "sequence (Q99828 whole entry, looked up)": "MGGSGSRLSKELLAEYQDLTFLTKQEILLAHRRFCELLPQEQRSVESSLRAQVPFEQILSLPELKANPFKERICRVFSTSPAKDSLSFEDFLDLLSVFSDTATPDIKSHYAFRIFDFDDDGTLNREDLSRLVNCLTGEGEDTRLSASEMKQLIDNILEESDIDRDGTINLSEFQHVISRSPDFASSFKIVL", "experiment": "Primary qHTS for Identification of Calcium Integrin Binding Protein 1 (CIB1) Competitor (AID 1508620);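 note: GST tagged CIB1 binding a fluorescein labelled alphaIIb integrin peptide tracer; top concentration of the series differs between compounds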", "procedure,_shortened": "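Fluorescence polarization competition: CIB1-GST (1 uM final) preincubated with compound 15 min at room temperature, then FITC-labeled alphaIIb peptide (100 nM final) added for another 15 min. Polarization read at Ex 480/Em 540.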"}, "[6]": {"target": "Mitogen-activated protein kinase 10 (Mus musculus) (UniProt Q61831)", "experiment": "JNK3 AlphaScreen Assay (AID 530; active = well fitted curve in either direction with a large enough effect, not every such curve was filed as active)", "procedure,_shortened": "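Phosphorylation of biotinylated GST-cJun(1-79) at Ser73 is measured by AlphaScreen proximity luminescence. Enzyme is JNK3 in HepG2 lysates activated with interleukin-1beta and tumor necrosis factor alpha; ATP is 10 uM final.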"}, "[7]": {"target": "Lysosomal alpha-glucosidase (Homo sapiens) (UniProt P10253)", "experiment": "Confirmation of Inhibitors and Activators of Purified Human alpha-Glucosidase (AID 2115; active = well fitted curve in either direction with a large enough effect)", "procedure,_shortened": "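Fluorogenic 4-MU-substrate hydrolysis (400 uM substrate, 4 nM human enzyme) over 20 min at room temperature, pH 5.0 citrate buffer plus 0.005% Tween-20; NaOH/glycine stop, then ex 365/em 440 nm read. Titration up to 77 uM; Hill-equation AC50, normalized to no-enzyme and full-activity controls.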"}, "[8]": {"target": "Cytochrome P450 3A4 (Homo sapiens) (UniProt P08684)", "sequence (P08684 whole entry, looked up)": "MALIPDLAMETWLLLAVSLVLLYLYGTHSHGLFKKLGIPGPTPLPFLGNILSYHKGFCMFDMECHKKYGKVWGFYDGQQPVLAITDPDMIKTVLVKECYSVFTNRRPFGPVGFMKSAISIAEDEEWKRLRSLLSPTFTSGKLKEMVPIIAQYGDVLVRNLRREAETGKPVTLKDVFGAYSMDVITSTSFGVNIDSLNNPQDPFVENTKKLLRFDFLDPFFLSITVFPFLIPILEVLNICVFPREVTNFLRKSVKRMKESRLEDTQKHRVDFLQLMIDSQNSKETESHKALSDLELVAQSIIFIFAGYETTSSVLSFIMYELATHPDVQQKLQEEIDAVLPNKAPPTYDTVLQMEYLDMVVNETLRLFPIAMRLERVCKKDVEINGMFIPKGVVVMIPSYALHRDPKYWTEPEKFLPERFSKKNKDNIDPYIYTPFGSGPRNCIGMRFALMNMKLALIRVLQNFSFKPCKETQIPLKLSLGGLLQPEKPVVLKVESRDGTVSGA", "experiment": "qHTS Assay for Inhibitors and Substrates of Cytochrome P450 3A4 (AID 884); note: nearly all actives have a fitted effect of over 50% in size; note: potency is the fitted concentration of half-maximal effect", "procedure,_shortened": "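Luminescent readout of luciferin produced by CYP3A4 (20 nM) dealkylation of Luciferin-PPXE, 25 uM (its KM). NADPH-driven reaction ran 60 min at RT after 10 min compound preincubation; data scaled to 57 uM ketoconazole as 100% inhibition.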"}, "[9]": {"target": "Cytochrome P450 3A4 (Homo sapiens) (UniProt P08684)", "experiment": "qHTS Assay for Activators of Cytochrome P450 3A4 (AID 885); note: nearly all actives have a fitted effect of over 65% in size", "procedure,_shortened": "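Activators are scored by enhanced luminescence from CYP3A4 conversion of luciferin-PPXE (25uM, equal to KM) to luciferin, after 60 min at RT with an NADPH-regenerating system.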"}}, "note": "A number with no mark means an inactive call. Inconclusive results are not listed. Where a call stands in place of a potency, no number is given. Activity calls are given as the source filed them. Unless noted, calls come from the whole dose curve; as a rule, active = well fitted curve in the direction sought with a large enough effect; inconclusive = small, poorly fitted or top-dose-only effect, or another doubt; inactive = no such curve, though single readings can be large; an effect the other way counts as inactive or inconclusive.", "data": [{"compound": "CNc1oc(-c2cccs2)nc1C#N", "values": [{"measurement": "activity change, negative = inhibition", "setting": "[1]", "value": "3.62% [at 17.2 µM]"}, {"measurement": "activity change, negative = inhibition", "setting": "[2]", "value": "11.4% [at 17.2 µM]"}, {"measurement": "activity, negative = inhibition", "setting": "[3]", "value": "-2.1% [at 17.2 µM]"}, {"measurement": "Potency", "setting": "[4]", "value": "> 20.6", "unit": "µM"}, {"measurement": "Potency", "setting": "[5]", "value": "inactive"}]}, {"compound": "CCCn1c(C)nc2c(NCCN3CCCCC3)nc(C)nc21", "values": [{"measurement": "outcome", "setting": "[6]", "value": "inactive"}, {"measurement": "Potency", "setting": "[5]", "value": "inactive"}]}, {"compound": "CC(=O)c1ccc(N2CCN(S(=O)(=O)c3ccc4c(c3)CCCN4C(C)=O)CC2)cc1", "values": [{"measurement": "Potency", "setting": "[7]", "value": "inactive"}, {"measurement": "Potency", "setting": "[5]", "value": "inactive"}]}, {"compound": "CC(=O)c1ccc(N2CCN(S(=O)(=O)c3ccc(N4CCCC4=O)cc3)CC2)cc1", "values": [{"measurement": "Potency", "setting": "[7]", "value": "inactive"}, {"measurement": "Potency", "setting": "[5]", "value": "inactive"}]}, {"compound": "CC(=O)c1ccc(N2CCN(S(=O)(=O)c3ccc4c(c3)CCC(=O)N4)CC2)cc1", "values": [{"measurement": "Potency", "setting": "[7]", "value": "inactive"}, {"measurement": "Potency", "setting": "[5]", "value": "inactive"}]}, {"compound": "CCCn1c(-c2ccc(F)cc2)nc2c(N3CCN(CCn4ccnc4)CC3)nc(C)nc21", "values": [{"measurement": "outcome", "setting": "[6]", "value": "inactive"}, {"measurement": "Potency", "setting": "[8]", "value": "0.631 µM (active)"}, {"measurement": "Potency", "setting": "[9]", "value": "inactive"}, {"measurement": "Potency", "setting": "[5]", "value": "inactive"}]}, {"compound": "CCCn1c(C)nc2c(NCCOC)nc(C)nc21", "values": [{"measurement": "outcome", "setting": "[6]", "value": "inactive"}, {"measurement": "Potency", "setting": "[8]", "value": "inactive"}, {"measurement": "Potency", "setting": "[5]", "value": "inactive"}]}, {"compound": "CCCn1c(-c2ccc(F)cc2)nc2c(NCCCN3CCOCC3)nc(C)nc21", "values": [{"measurement": "outcome", "setting": "[6]", "value": "inactive"}, {"measurement": "Potency", "setting": "[8]", "value": "5.01 µM (active)"}, {"measurement": "Potency", "setting": "[9]", "value": "inactive"}, {"measurement": "Potency", "setting": "[5]", "value": "inactive"}]}, {"compound": "CCCn1c(-c2ccc(F)cc2)nc2c(NCCN3CCCC3)nc(C)nc21", "values": [{"measurement": "outcome", "setting": "[6]", "value": "inactive"}, {"measurement": "Potency", "setting": "[8]", "value": "inactive"}, {"measurement": "Potency", "setting": "[5]", "value": "inactive"}]}]}
